Rows were chosen to be rich in hits. Some 11% of all compounds tested hit in one or more screens of this group.
PNC assembly inh = perinucleolar compartment assembly inhibition; PC3M PTB-GFP, PNC prevalence imaging, 16 h; stronger effect = lower value; activity change (PNC), negative = inhibition, % at 10 µM; 3.1% of 140,000 active; AID 2417;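 active = readout at or below -70, meaning at least 70% loss of cells showing the perinucleolar compartment, a nuclear body marking cancer cells; inconclusive = readout between -30 and a set limit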
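Read-out is percentage of cells bearing a perinucleolar compartment, from automated 20x imaging of fixed, Hoechst-stained PC3M PTB-GFP cells. Cells were seeded 4 h, then exposed 16 h to compound (23 nl of library stock) in duplicate plates.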
IMPase inh = cell-permeable inhibitors of inositol monophosphatase (IMPase); CHO-M1 cells, IP1 accumulation, HTRF TR-FRET ratio; P97697; inhibition (IP1 accumulation), % at 46.1 µM; 120,000 tested, under 10 active; active = well fitted curve in the direction sought with a large enough effect in the signal ratio, not every such curve was filed as active; inconclusive = small, poorly fitted or top-dose-only effect, or a change in a side signal; inactive = no such curve, though single readings can be large or run the other way; the % refers to the signal ratio;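 note: cells stimulated with carbachol in lithium chloride buffer; higher means more IMPase inhibition seen as more IP1 and lower FRET ratio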
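Elevated IP1 in lysates lowers TR-FRET signal (665/620 ratio and 620 channel reported). Cells were CHO-M1, given carbachol (50 uM as added) plus 50mM LiCl, pH 7.4, 30 min, 37C; compounds titrated up to 46 uM; AC50 by Hill equation.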
IMPase Li cell = membrane-permeable IMPase blocker, potentiated with lithium; CHO-M1 cells, IP1 TR-FRET (IP-One), carbachol + lithium; Potency, µM (series often up to 59.4 µM), hits mostly inhibitors; 0.35% of 210,000 active; AID 1457; active = well fitted inhibition curve with a large enough effect; inconclusive = small, poorly fitted or top-dose-only effect; inactive = no such curve, though single readings can be large or run the other way;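 note: IP1 builds up when IMPase is blocked and the TR-FRET signal falls; nearly all actives have a fitted effect of over 50% in size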
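Readout is a homogeneous TR-FRET IP1 immunoassay (Ex 320, Em 665 and 620), where raised cytosolic IP1 lowers signal. Cells were CHO-M1 treated 30 min at 37C with test compounds plus a little lithium; AC50 values came from Hill-equation fitting.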
ALDH1A1 inh = ALDH1A1 (human) enzyme inhibition | Purified ALDH1A1, NADH fluorescence, propionaldehyde substrate | Potency, µM (top dose mostly 75.3 µM), usual class: inhibitors | 7.3% of 220,000 active
Target sequence (P00352 whole entry, looked up): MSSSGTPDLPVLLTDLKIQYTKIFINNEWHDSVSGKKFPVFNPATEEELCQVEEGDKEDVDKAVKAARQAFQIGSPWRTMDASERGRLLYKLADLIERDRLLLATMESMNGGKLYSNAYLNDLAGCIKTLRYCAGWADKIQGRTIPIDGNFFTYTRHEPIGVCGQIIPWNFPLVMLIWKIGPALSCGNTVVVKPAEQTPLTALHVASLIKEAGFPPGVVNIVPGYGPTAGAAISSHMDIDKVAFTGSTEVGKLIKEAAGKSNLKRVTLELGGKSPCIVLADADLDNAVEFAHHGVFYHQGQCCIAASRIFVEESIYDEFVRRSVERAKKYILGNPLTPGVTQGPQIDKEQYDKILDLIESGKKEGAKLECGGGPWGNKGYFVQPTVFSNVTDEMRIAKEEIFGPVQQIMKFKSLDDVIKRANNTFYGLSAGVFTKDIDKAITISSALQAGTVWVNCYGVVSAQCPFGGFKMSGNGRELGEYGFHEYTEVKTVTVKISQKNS
HPGD inh = HPGD (human) dehydrogenase inhibition; P15428; purified HPGD, NADH fluorescence kinetic, PGE2 substrate; Potency, µM, usual class: inhibitors; 4.3% of 150,000 active
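NADH formation kinetics: reaction with 30 uM PGE2 and 1 mM NAD+ (final), 20 nM enzyme, Tris-HCl pH 8 with Tween 20, after 15 min compound preincubation at room temperature. Fluorescence change, last versus first of five reads.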
Hits are given with their value; . = inactive; ? = inconclusive; / = no result shown; [ ] = remark or other dose. Unless noted, calls come from the whole dose curve; as a rule, active = well fitted inhibition curve with a large enough effect (not every such curve was filed as active); inconclusive = small, poorly fitted or top-dose-only effect, or another doubt; inactive = no such curve, though single readings can be large or run the other way.

SMILES	PNC assembly inh	IMPase inh	IMPase Li cell	ALDH1A1 inh	HPGD inh
CC(=O)n1nc(-c2ccco2)nc1SCc1ccccc1	.	.	.	.	13µM
COc1ccc(NC(=S)N/N=C/c2cccn2Cc2ccc(F)cc2)cc1	/	/	.	40µM	/
COc1ccc(/C=N/NC(=O)CSc2n[nH]c(=O)[nH]c2=O)cc1	.	?	.	.	20µM
CN1C(=O)C(Cl)(Cl)C(=O)c2ccccc21	.	/	.	0.4µM	22µM
COc1ccccc1Nc1nc(-c2sc(NC(=O)c3ccc([N+](=O)[O-])cc3)nc2C)cs1	.	.	.	16µM	.
COC(=O)c1cc(=O)n(Cc2ccco2)c(=Nc2ccc(F)cc2)s1	/	/	.	11µM	/
COc1cc(SC)ccc1C(=O)NCCCOC(C)C	.	?	.	.	.
Cc1noc(C)c1-c1ccc2ncnc(NC3CC3)c2c1	/	/	.	.	14µM
Cc1sc(NC(=O)COc2ccc(C(C)(C)C)cc2)c(C(=O)OC(C)C)c1C	/	.	/	/	/
O=C(O)c1ccccc1C(=O)NNc1ccc(Cl)cc1	.	.	.	?	.
CCOC(=O)c1c(C)[nH]c(-c2csc(N)n2)c1C	/	/	.	11.2µM	/
CCCS(=O)(=O)N1CCCC(C(=O)NCCc2ccc(OC)c(OC)c2)C1 (configuration not stated)	-92	.	.	.	.
CCn1cc(C2C(C(=O)Nc3cc(C)ccn3)=C(C)NC3=C2C(=O)CC(C)(C)C3)c(C)n1 (configuration not stated)	.	/	.	?	?
CCOC(=O)Cn1c(=O)oc2ccc(C)cc21	/	/	.	.	/
CC(C)OCC1CC(CC(=O)Nc2ccc([N+](=O)[O-])cc2)C(=O)O1 (configuration not stated)	/	/	.	.	/
CCN(CC)C(=O)c1cc2sc3ccccc3c2s1	.	.	.	?	7.9µM
Cc1ccc(C(=O)OCC(=O)c2cc(C)n(CC3CCCO3)c2C)cc1 (configuration not stated)	/	/	.	.	/
COc1cc(/C=C(\C#N)C(=O)N2CCOCC2)ccc1OCc1ccccc1	/	/	.	.	/
COc1ccc(C2C(C#N)=C(SC)NC3=C2C(=O)CC(C)(C)C3)cc1 (configuration not stated)	?	.	.	14µM	.
CC1Cc2nc(SCC(=O)NC3CCCCC3)n(C)c(=O)c2S1 (configuration not stated)	.	.	.	.	39.8µM
COc1ccccc1-n1cc(CN2CCCC(CO)(Cc3cccc(Cl)c3)C2)cn1 (configuration not stated)	/	/	.	.	/
Cc1nnc(SCc2nnc(-c3ccccc3)o2)n(N)c1=O	.	.	.	.	.
CCCCC1=NN2CCS(=O)(=O)N=C2S1	/	/	.	.	/
COc1cc(C(=O)O)ccc1OCC(=O)N1CCOCC1	.	.	.	.	.
O=C(OC1CCOC1=O)c1cccc(S(=O)(=O)N2CCc3ccccc3C2)c1 (configuration not stated)	/	/	.	12.6µM	/
SMILES	PNC assembly inh	IMPase inh	IMPase Li cell	ALDH1A1 inh	HPGD inh
CCN(CC)c1ccc(NC(=O)COc2ccccc2C#N)cc1S(=O)(=O)Nc1ccc(OC)cc1	.	/	.	22.4µM	.
O=C(/C=C/c1c(Cl)cccc1Cl)n1cccn1	-95	.	.	.	.
CC(=O)c1cccc(N(CC(=O)NCC2CCCO2)C(=O)CCC(=O)Nc2cc(C)on2)c1 (configuration not stated)	-100	.	.	.	.
O=C1C2C3C=CC(C3)C2C(=O)N1CCc1ccccc1 (configuration not stated)	.	.	.	11.2µM	.
Cc1ccc(CNC(=O)CSc2nc3ccsc3c(=O)n2Cc2ccc(C(=O)O)cc2)cc1	/	/	.	.	/
O=C(OCCN1C(=O)c2ccccc2C1=O)c1ccccc1	/	/	.	.	/
COC(=O)c1ccc(C(/C=C/[C@@H](C)C(=O)NCCc2c[nH]c3ccccc23)NC(=O)OCc2ccccc2)cc1 (some centres not stated)	/	/	.	?	.
Cc1ccc([N+](=O)[O-])cc1-c1ccc(/C=C(\C#N)c2[nH]nc(N)c2C#N)o1	.	/	.	.	2.24µM
O=c1cc(-c2ccccc2)[nH]c2ccccc12	?	.	.	.	13µM
CC(=O)N1CCN(C(=O)CSc2nc3c(cnn3-c3ccccc3)c(=O)[nH]2)CC1	?	.	.	25.1µM	?
O=C(O)CCC(=O)NNC(=O)c1cccs1	/	/	.	?	/
CN(CC(=O)Nc1ccc([N+](=O)[O-])cc1Br)Cc1c(F)cccc1Cl	/	/	/	10µM	/
O=C(c1ccc(Cl)c(S(=O)(=O)N2CCOCC2)c1)N(c1ccccn1)C1CCCCC1	/	/	.	?	/
N[C@H](CCC(=O)NCC(=O)O)C(=O)O	/	.	.	.	.
C/C(Cc1ccccc1)=N\NC(=O)CNC(=O)c1ccc(C(C)(C)C)cc1	?	.	.	.	.
O=C1CCC=C1C(O)CCc1ccccc1 (configuration not stated)	/	/	.	.	.
